Screen size: about 360,000 compounds; about 1,500 (0.42%) were called active. Rule as the data show it: active = inhibition above about 13% (passing the limit was not always enough); inactive = the rest. The full list was thinned out, with actives kept by preference.
Molecular target: Lon protease (Escherichia coli (strain K12)) (UniProt P0A9M0)
Assay: E. coli eLon protease inhibition – biochemical, fluorescence polarization, primary screen (AID 602123);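 also: 0% = enzyme with probe and DMSO and 100% = no enzyme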
Settings: purified E. coli Lon protease, at 7.94 µM, stronger effect = higher value

Sequence of Lon protease (Escherichia coli (strain K12)) (P0A9M0 whole entry, looked up): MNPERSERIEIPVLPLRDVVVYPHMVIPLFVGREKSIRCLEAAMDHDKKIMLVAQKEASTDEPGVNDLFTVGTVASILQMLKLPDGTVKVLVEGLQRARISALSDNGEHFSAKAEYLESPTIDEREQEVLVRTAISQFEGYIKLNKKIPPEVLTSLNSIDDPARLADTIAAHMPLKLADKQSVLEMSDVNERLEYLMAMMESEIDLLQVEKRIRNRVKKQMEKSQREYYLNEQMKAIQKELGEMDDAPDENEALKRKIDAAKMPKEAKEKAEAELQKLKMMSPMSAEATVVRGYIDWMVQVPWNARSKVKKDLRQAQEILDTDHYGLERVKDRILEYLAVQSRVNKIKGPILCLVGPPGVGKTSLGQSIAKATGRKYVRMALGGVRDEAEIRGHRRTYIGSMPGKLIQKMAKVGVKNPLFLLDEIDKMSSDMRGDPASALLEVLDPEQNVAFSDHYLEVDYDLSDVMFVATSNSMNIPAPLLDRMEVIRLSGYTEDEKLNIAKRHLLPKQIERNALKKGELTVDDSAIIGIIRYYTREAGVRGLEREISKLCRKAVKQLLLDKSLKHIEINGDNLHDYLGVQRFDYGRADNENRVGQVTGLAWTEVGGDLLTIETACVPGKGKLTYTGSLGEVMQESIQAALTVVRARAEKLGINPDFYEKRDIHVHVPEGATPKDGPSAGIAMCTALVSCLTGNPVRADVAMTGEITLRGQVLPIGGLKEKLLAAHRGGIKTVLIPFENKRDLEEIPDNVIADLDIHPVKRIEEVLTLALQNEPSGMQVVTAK

| Structure (SMILES) | inhibition |
| --- | --- |
| CCOC(=O)CC(NC(=O)C1c2ccccc2Oc2ccccc21)c1ccc(C)cc1 (configuration not stated) | -23.2% (inactive) |
| CC(C)c1ccc(S(=O)(=O)N2CCN(C(C)C(=O)NC3CCCC3)CC2)cc1 (configuration not stated) | 8.04% (inactive) |
| CCN1C(=O)[C@H]2[C@@H](c3ccc(-c4ccc(OC)cc4)cc3)N[C@@](Cc3ccccc3)(C(=O)OC)[C@H]2C1=O | -4.73% (inactive) |
| O=C(Cn1cnc2ccccc21)Nc1ccccc1-c1ccccc1 | -15.9% (inactive) |
| COc1ccc(Nc2ccc([N+](=O)[O-])cn2)cn1 | 20.9% (active) |
| Cc1ccc(S(=O)(=O)N2CCC(C(=O)OCC(=O)N(C)c3ccccc3)CC2)cc1C | -4.62% (inactive) |
| O=c1oc2ccccc2c(CNc2ccccc2)c1[N+](=O)[O-] | -5.51% (inactive) |
| CC(C)(C(=O)N1CCC1(C)C(=O)NS(=O)(=O)c1ccc(Br)cc1)c1ccccc1 (configuration not stated) | -2.78% (inactive) |
| Cn1c(C(=O)OC(C(=O)NC2CCCCC2)c2ccccn2)cc2sccc21 (configuration not stated) | 2.24% (inactive) |
| O=S(=O)([N-]c1nc2ccccc2nc1-[n+]1ccc(Cc2ccccc2)cc1)c1ccc(Br)s1 | 51.7% (active) |
| COc1cc(OC)c2ccc(=O)oc2c1C(CCN1CCN(c2ccccc2)CC1)c1ccc2c(c1)OCO2 (configuration not stated) | -2.01% (inactive) |
| COc1ccc(N2CCN(C3CCCCC3NS(=O)(=O)c3ccccc3)CC2)cc1 (configuration not stated) | 17.2% (active) |
| CCCS(=O)(=O)N1CCC(C(=O)NCCCN(C)Cc2ccccc2)CC1 | -3.31% (inactive) |
| N#CC1=C(N)Oc2cc(O)ccc2C1C1CCCCC1 (configuration not stated) | -1.88% (inactive) |
| N#CC1=C(N)OC2=C(C(=O)CCC2)C1C1CC=CCC1 (configuration not stated) | 20% (active) |
| COCCn1c(N)c(NCc2ccccc2)c(=O)[nH]c1=O | 31.1% (active) |
| COc1ccc(C(=O)NCC(c2ccco2)N2CCc3ccccc32)cc1OC (configuration not stated) | 4.85% (inactive) |
| O=S(=O)(/N=C(/Nc1ccccc1)c1ccccc1)c1cccs1 | 5.92% (inactive) |
| Cc1cccc(N(Cc2ccccc2)C(=O)c2ccccc2F)c1 | 0.91% (inactive) |
| C/C(=N\NC(=O)c1ccc(C)cc1)C1C(=O)c2ccccc2C1=O | 3.32% (inactive) |
| O=C(N/N=C1\CCSC1)c1cc(Cl)ccc1O | -2.2% (inactive) |
| Cc1ccc(S(=O)(=O)CCC(=O)OCc2ccccc2)cc1 | 15.9% (active) |

| Structure (SMILES) | inhibition |
| --- | --- |
| CCc1ccc(CN2C(=O)c3ccccc3C2C(=O)NCC2CCCO2)cc1 (configuration not stated) | -0.17% (inactive) |
| CSc1ccccc1NC(=O)Cc1ccc(Br)cc1 | 3.49% (inactive) |
| COc1ccc(CC(=O)NCc2nnc(SCC(=O)Nc3nccs3)n2C)cc1 | -1.92% (inactive) |
| COc1ccc(C2CC(c3cccs3)Nc3nnnn32)cc1 (configuration not stated) | -1.58% (inactive) |
| Cc1ccc2nc(-c3ccco3)c(Cc3cccc(Cl)c3)n2c1 | -7.22% (inactive) |
| CC1(C)OC(=O)C(=CNC(CO)C(=O)O)C(=O)O1 (configuration not stated) | 17.8% (active) |
| CCc1cc(=O)oc2cc(C)cc(OCC(=O)N3CCC[C@@H]3C(=O)O)c12 | 3.5% (inactive) |
| CCN1CCN(CC(=O)c2cc(OC)c(OC)c(OC)c2)CC1 | 7.78% (inactive) |
| c1ccc(Cc2c(-c3ccco3)nc3c4ccccc4ccn23)cc1 | -7.97% (inactive) |
| Cc1ccccc1Nc1nc(N)nc(CN2CCN(c3ccccn3)CC2)n1 | 16.7% (active) |
| Cc1ccc(Sc2ccncc2S(N)(=O)=O)cc1 | -17.1% (inactive) |
| CCN(CC)C(=O)CSc1nnc(-c2cnccn2)n1-c1ccc(C)cc1 | -8.84% (inactive) |
| COc1ccc(S(=O)(=O)N2CCOCC2)cc1NC(=O)Cc1c(F)cccc1Cl | 20.4% (active) |
| C=CCc1cccc2cc(C(=O)Nc3ccc(NC(C)=O)cc3)c(=O)oc12 | -3.06% (inactive) |
| Clc1ccccc1CSc1nnc(-c2ccco2)c(-c2ccco2)n1 | 41.5% (active) |
| CC(=O)c1cccc(OCC(=O)OCC(=O)Nc2cc(S(=O)(=O)N3CCCCC3)ccc2C)c1 | 7.88% (inactive) |
| Cc1ccc(OCC(=O)Nc2cccc3c2CCCC3)cc1C | -1.11% (inactive) |
| COc1ccc(OC)c(NC(=O)Cc2cccs2)c1 | 32.4% (active) |
| CSc1ccc(S(=O)(=O)N2CCC(C(=O)NCCc3ccccc3)CC2)cc1 | 11% (inactive) |
| CCN(CC(=O)NCc1cccs1)C(=O)c1ccccc1F | -7.98% (inactive) |
| COc1ccc(C)cc1NC(=O)CCS(=O)(=O)c1cccc2nonc12 | -0.09% (inactive) |
| NC(Cc1ccccc1)c1csc(Nc2cc(Oc3ccccc3)ncn2)n1 (configuration not stated) | -2.31% (inactive) |

| Structure (SMILES) | inhibition |
| --- | --- |
| O=C1CCC(=O)N1c1ccc(NCCc2ccccc2F)c([N+](=O)[O-])c1 | 0.67% (inactive) |
| CCN(CC)C(=O)CN(c1cccc(OC)c1)S(=O)(=O)c1ccc(C)cc1 | -0.24% (inactive) |
| COc1ccc(NC(=S)NCc2cccs2)c(OC)c1 | -8.04% (inactive) |
| COC(=O)c1sccc1-n1cccc1C(=O)C(=O)N1CCCCC1 | -3.71% (inactive) |
| COc1cccc2c1C(=O)c1c(O)c3c(c(O)c1C2=O)CC(O)(C(C)=NNC(=O)c1ccc(Cl)c(Cl)c1)CC3OC1CC(N)C(O)C(C)O1 (configuration not stated) | 636% [above what the read-out allows, likely interference] (active) |
| Cc1nn(CC(=O)Nc2ccc(C#N)cc2)c(C)c1[N+](=O)[O-] | -15.5% (inactive) |
| O=C(OC1CCOC1=O)c1ccc(-c2nc3ccccc3s2)s1 (configuration not stated) | -3.38% (inactive) |
| CCN(CC(=O)Nc1ccc2c(c1)OCO2)S(=O)(=O)c1ccccc1 | 7.87% (inactive) |
| Cc1cccc(-c2nnc(SCC(=O)O)n2Cc2ccccc2)c1 | -7.43% (inactive) |
| CCOC(=O)C(C(=O)c1ccccc1)C(c1ccccc1)c1nccc2ccccc12 (configuration not stated) | -5.25% (inactive) |
| Cc1coc2c(O)cc3c(c12)OC1(N2CCCCC2)C(=O)NCCCC31 (configuration not stated) | 29.9% (active) |
| COc1ccc(C)cc1S(=O)(=O)Nc1cc2c3c(c1)CCC(=O)N3CCC2 | 0.26% (inactive) |
| CCOC(=O)N1CCC(NC(=O)CCc2cn(C)c3ccccc23)CC1 | -2.75% (inactive) |
| CC#CC[N+](C)(C)CCCCCC | 11.3% (inactive) |
| COc1cc(NC(=O)Nc2ccc(C)cc2)cc([N+](=O)[O-])c1 | -13% (inactive) |
| O=C(C1CC1)N1N=C(c2ccc(Br)cc2)CC1(O)C(F)(F)F (configuration not stated) | -8.02% (inactive) |
| C[C@@H]1CN([C@H](C)CO)C(=O)CCCn2nncc2CO[C@@H]1CN(C)C(=O)OCc1ccccc1 | -12.2% (inactive) |
| Cc1cccc(C)c1N1CCN(S(=O)(=O)N2CCOCC2)CC1 | 21.5% (active) |
| O=C(CNCCO)NC12CC3CC(CC(C3)C1)C2 | 1.03% (inactive) |
| COc1ccc(-c2cc3nc(NCCOc4ccccc4)ccn3n2)cc1 | 5.17% (inactive) |
| CC(C)Oc1ccc(/C=N/NC(=O)c2nnn(-c3nonc3N)c2CN(C)C2CCCCC2)cc1 | 1.38% (inactive) |
| CC(C)(C)OC(=O)N1CCC(C(=O)NNC(=O)c2ccc(Cl)cc2Cl)CC1 | -1.59% (inactive) |

| Structure (SMILES) | inhibition |
| --- | --- |
| Cc1cc(OCCN2CCCC2)cc(C(C)C)c1 | 3.29% (inactive) |
| CCOC(=O)C1CCN(Cc2c(C(=O)N3CCOCC3)nc3c(C)cccn23)CC1 | -0.49% (inactive) |
| O=[N+]([O-])c1cccc(C=NN=Cc2ccccc2O)c1 | 0.97% (inactive) |
| O=C(NC(=O)c1ccc(Cl)c(Cl)c1)OC1CCS(=O)(=O)C1 (configuration not stated) | -3.19% (inactive) |
| COc1c(C(=O)N2CCCC2)ccc2ccccc12 | -2.3% (inactive) |
| CCN(CC)C(=O)CSc1nnc(-c2ccc(S(=O)(=O)NCc3ccccc3Cl)cc2)o1 | 11.8% (inactive) |
| CSCCC(NS(=O)(=O)/C=C/c1ccccc1)C(=O)N1CCC(C)CC1 (configuration not stated) | -1.94% (inactive) |
| CCN(CCNC(=O)C1=C(C)C(=O)OC12CCC(C)CC2)c1ccccc1 (configuration not stated) | 2.56% (inactive) |
| CC1CN(Cc2nc3c(c(=O)n(C)c(=O)n3C)n2Cc2cccc(Cl)c2)CC(C)O1 (configuration not stated) | -2.4% (inactive) |
| c1cc(-n2cnnn2)ccc1NC1=NCCC1 | -0.06% (inactive) |
| O=C(Nc1ccc(F)c(Cl)c1)C1CCN(S(=O)(=O)c2cccnc2)CC1 | 1.53% (inactive) |
| CN(C)Cc1c(C(=O)N/N=C/c2ccccc2OCc2ccc(F)cc2)nnn1-c1nonc1N | 18.9% (active) |
| C=CCn1c(=S)sc2c(=O)[nH]c(C)nc21 | 5.17% (inactive) |
| COc1ccc(SCCN2CCN(CC(C)C)CCC2=O)cc1 | 8.99% (inactive) |
| O=C(Nc1ccn(Cc2ccccc2)n1)c1n[nH]c([N+](=O)[O-])c1Cl | 1.99% (inactive) |
| CC(C)C(=O)Nc1nnc(Sc2ccc(N(C)C)cc2)s1 | -6.47% (inactive) |
| Cc1ccc(-n2c(=O)c(C#N)cc3c(=O)n4ccccc4nc32)cc1C | -8.16% (inactive) |
| O=C(C1=C(O)C(=O)N(c2ncccn2)C1c1cccs1)c1ccco1 (configuration not stated) | 44.3% (active) |
| CCOC(=O)C1(C(F)(F)F)N=C(N(C)C)OC(N(C)C)=N1 | 1.25% (inactive) |
| CCOCCCNC(=O)C(NC(=O)c1ccccc1O)c1ccccc1 (configuration not stated) | 10.1% (inactive) |
| CC(=O)Nc1ccc(CN2CCN(Cc3ccc(F)c(F)c3)C(CCO)C2)cc1 (configuration not stated) | -13.9% (inactive) |

Reference: PubChem BioAssay AID602123 (The Scripps Research Institute Molecular Screening Center, 2011)
